The supplement of paper PMC10849652
The full data set covers some 7,900 targets. This sample favours those with a hit. About 0.6% of all pairs of compound and target were hits.

Columns and labels:
Experiment in all cases: log2 fold change, soluble protein after heating vs DMSO (PISA); higher = thermal stabilisation; K562 cells, 10 uM, 30 min; active = over 0.2 and 3.5 SD of the protein, either way, in both replicates (recomputed)
[1] = compound: CC1=C(C=C(C=C1)NC(=O)C2=CC(=CC=C2)C(C)(C)C#N)NC3=CC4=C(C=C3)N=CN(C4=O)C
Summary of the method: (§1)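 K562 cells (2×10^6 cells/mL) were treated with 10 μM compound for 30 min, and aliquots were heated for 3 min over 48°C-58°C. Pooled aliquots were extracted in PBS with 0.5% NP-40 at 4°C, and the supernatant after 21,000xg for 90 min was measured by TMTpro 16plex LC-MS/MS with channel sums equalised. Reported thermal stability, relative to control samples and from duplicates, is a log2 fold change.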

[2] = compound: CC1=C(C=C(C=C1)NC(=O)C2=CC(=CC=C2)N(C)C)NC(=O)C3=CC=C(C=C3)O
Summary of the method: as §1

[3] = compound: CC1=CC=C(C=C1)SC2=C3C=C(SC3=CN=C2)C(=O)N
Summary of the method: as §1

[4] = compound: CC1=NC(=CC=C1)C2=C(N=C(N2)C(C)(C)C)C3=CC4=NC=CN=C4C=C3
Summary of the method: as §1

Nexturastat A = compound: CCCCN(Cc1ccc(C(=O)NO)cc1)C(=O)Nc1ccccc1 [Nexturastat A]
Summary of the method: as §1

vemurafenib = compound: CCCS(=O)(=O)Nc1ccc(F)c(C(=O)c2c[nH]c3ncc(-c4ccc(Cl)cc4)cc23)c1F [vemurafenib]
Summary of the method: as §1

[5] = compound: CCCS(=O)(=O)Nc1ccc(F)c(C(=O)c2c[nH]c3ncc(Cl)cc23)c1F
Summary of the method: as §1

[6] = compound: CCCc1cc(C)[nH]c(=O)c1CNC(=O)c1cc(-c2ccnc(N3CCN(C)CC3)c2)cc2c1cnn2C(C)C
Summary of the method: as §1

givinostat = compound: CCN(CC)Cc1ccc2cc(COC(=O)Nc3ccc(C(=O)NO)cc3)ccc2c1 [givinostat]
Summary of the method: as §1

barasertib = compound: CCN(CCCOc1ccc2c(Nc3cc(CC(=O)Nc4cccc(F)c4)[nH]n3)ncnc2c1)CCOP(=O)(O)O [barasertib]
Summary of the method: as §1

[7] = compound: CC[C@@H]1C(=O)N(C)c2cnc(Nc3ccc(C(=O)NC4CCN(C)CC4)cc3OC)nc2N1C1CCCC1
Summary of the method: as §1

volasertib = compound: CC[C@@H]1C(=O)N(C)c2cnc(Nc3ccc(C(=O)N[C@H]4CC[C@H](N5CCN(CC6CC6)CC5)CC4)cc3OC)nc2N1C(C)C [volasertib]
Summary of the method: as §1

[8] = compound: CC[C@H](C)N1C=C(C2=C(C=C(C=C21)C3=CN=C(C=C3)N4CCNCC4)C(=O)NCC5=C(C=C(NC5=O)C)C)C
Summary of the method: as §1

epoxomicin = compound: CC[C@H](C)[C@@H](C(=O)N[C@@H]([C@@H](C)O)C(=O)N[C@@H](CC(C)C)C(=O)[C@]1(CO1)C)NC(=O)[C@H]([C@@H](C)CC)N(C)C(=O)C [epoxomicin]
Summary of the method: as §1

[9] = compound: CCn1c(C(=O)N(C2CC2)C2CC2)cc2c3c(ncn3C)c(Nc3cc(C)n(C)n3)nc21
Summary of the method: as §1

[10] = compound: CCn1cc(-c2ccnc3[nH]c(-c4cccc(CN(C)C)c4)cc23)c(-c2ccc(NC(=O)N(C)C)cc2)n1
Summary of the method: as §1

[11] = compound: CN(C)CC(=O)Nc1ccc2[nH]c(=O)c3ccccc3c2c1
Summary of the method: as §1

rosiglitazone = compound: CN(CCOC1=CC=C(C=C1)C[C@H]2C(=O)NC(=O)S2)C3=CC=CC=N3 (racemic) [rosiglitazone]
Summary of the method: as §1

[12] = compound: CN1C2=C(C3=C1C(=O)N(N=C3)CC4=CC(=CC=C4)N)SC(=C2)S(=O)C
Summary of the method: as §1

[13] = compound: CN1CCC(CNc2ccc3ncc(-c4cccc(OC(F)(F)F)c4)n3n2)CC1
Summary of the method: as §1

Measured: log2 fold change

TNFAIP8 isoform 4 (UniProt O95379)
Chain of UniProt O95379 (O95379 whole entry, looked up): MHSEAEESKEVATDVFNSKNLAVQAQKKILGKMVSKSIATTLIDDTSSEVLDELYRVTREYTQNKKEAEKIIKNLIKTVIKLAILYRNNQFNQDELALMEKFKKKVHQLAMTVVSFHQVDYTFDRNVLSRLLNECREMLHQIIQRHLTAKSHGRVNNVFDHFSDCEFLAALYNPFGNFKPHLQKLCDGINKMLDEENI
inactive: [1] -0.019 | [2] -0.013 | [3] -0.021 | [4] 0.051 | Nexturastat A -0.102 | vemurafenib 0.014 | [5] -0.102 | [6] -0.052 | givinostat 0.003 | barasertib 0.065 | [7] -0.015 | volasertib -0.414 | [8] 0.053 | epoxomicin 0.041 | [9] 0.07 | [10] -0.088 | [11] 0.022 | rosiglitazone 0.001 | [12] -0.084 | [13] -0.125

TMEM263 (UniProt Q8WUH6)
active: [7] -0.462 | [13] -1.32
inactive: [1] -0.009 | [2] -0.015 | [3] 0.117 | [4] 0.059 | Nexturastat A -0.02 | vemurafenib -0.051 | [5] 0.128 | [6] -0.138 | givinostat -0.015 | barasertib 0.054 | volasertib -0.5 | [8] -0.03 | epoxomicin 0.005 | [9] -0.004 | [10] -0.105 | [11] 0.024 | rosiglitazone 0.015 | [12] -0.057

UBAP2L isoform 1 (UniProt Q14157)
inactive: [1] -0.057 | [2] 0.035 | [3] -0.016 | [4] 0.025 | Nexturastat A 0.012 | vemurafenib -0.083 | [6] -0.045 | barasertib -0.011 | [7] -0.026 | volasertib -0.417 | [8] 0.046 | epoxomicin -0.005 | [9] 0.059 | [10] 0.026 | [11] -0.004 | rosiglitazone 0.001 | [12] 0 | [13] -0.023
active: [5] 0.246 | givinostat -0.261

TOM1L1 (UniProt O75674)
Chain of UniProt O75674 (O75674 whole entry, looked up): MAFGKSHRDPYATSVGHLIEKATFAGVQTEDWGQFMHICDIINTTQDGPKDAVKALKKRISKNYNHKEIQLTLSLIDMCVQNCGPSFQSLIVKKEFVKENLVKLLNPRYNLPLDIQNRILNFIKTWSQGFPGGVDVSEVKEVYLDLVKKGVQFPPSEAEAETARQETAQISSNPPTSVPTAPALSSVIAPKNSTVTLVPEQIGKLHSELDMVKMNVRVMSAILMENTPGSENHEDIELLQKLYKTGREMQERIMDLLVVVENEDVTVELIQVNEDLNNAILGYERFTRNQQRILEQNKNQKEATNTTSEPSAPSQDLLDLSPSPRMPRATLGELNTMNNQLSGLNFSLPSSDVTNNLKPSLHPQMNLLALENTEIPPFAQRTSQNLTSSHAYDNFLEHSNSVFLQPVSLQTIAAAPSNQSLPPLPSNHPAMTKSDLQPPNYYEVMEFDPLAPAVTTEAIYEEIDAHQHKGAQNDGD
inactive: [1] -0.101 | [2] 0.005 | [3] 0.057 | [4] 0.019 | Nexturastat A -0.038 | vemurafenib 0.102 | [5] 0.015 | [6] -0.07 | givinostat 0.024 | barasertib 0.03 | [7] 0.072 | volasertib -0.052 | [8] 0.027 | epoxomicin 0.013 | [9] -0.023 | [10] -0.004 | [11] 0.043 | rosiglitazone 0.062 | [12] -0.053
active: [13] 0.385

WDR46 (UniProt O15213)
Chain of UniProt O15213 (O15213 whole entry, looked up): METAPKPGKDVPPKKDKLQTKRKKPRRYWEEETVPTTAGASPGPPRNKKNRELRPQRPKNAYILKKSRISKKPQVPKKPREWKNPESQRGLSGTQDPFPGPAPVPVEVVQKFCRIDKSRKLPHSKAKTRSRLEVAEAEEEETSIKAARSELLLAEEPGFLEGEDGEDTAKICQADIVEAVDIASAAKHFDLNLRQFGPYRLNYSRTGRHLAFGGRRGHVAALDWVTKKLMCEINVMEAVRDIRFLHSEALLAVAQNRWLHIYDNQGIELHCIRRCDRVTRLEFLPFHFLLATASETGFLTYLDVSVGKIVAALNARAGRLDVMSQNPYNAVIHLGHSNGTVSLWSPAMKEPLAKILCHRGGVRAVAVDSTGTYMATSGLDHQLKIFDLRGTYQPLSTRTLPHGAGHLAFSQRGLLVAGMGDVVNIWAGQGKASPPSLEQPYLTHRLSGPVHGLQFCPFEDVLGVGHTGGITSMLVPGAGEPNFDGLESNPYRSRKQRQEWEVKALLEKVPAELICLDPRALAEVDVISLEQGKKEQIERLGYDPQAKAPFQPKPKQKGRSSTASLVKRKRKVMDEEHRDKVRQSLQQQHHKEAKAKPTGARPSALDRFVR
inactive: [1] 0.039 | [2] -0.021 | [3] -0.001 | [4] -0.102 | Nexturastat A 0.216 | vemurafenib -0.135 | [5] -0.026 | [6] 0.136 | givinostat -0.05 | barasertib -0.064 | [7] 0.195 | volasertib 0.073 | [8] -0.085 | epoxomicin -0.417 | [9] 0.008 | [10] 0.288 | [11] -0.2 | rosiglitazone -0.077 | [12] 0.311 | [13] 0.389

UBLCP1 (UniProt Q8WVY7)
Chain of UniProt Q8WVY7 (Q8WVY7 whole entry, looked up): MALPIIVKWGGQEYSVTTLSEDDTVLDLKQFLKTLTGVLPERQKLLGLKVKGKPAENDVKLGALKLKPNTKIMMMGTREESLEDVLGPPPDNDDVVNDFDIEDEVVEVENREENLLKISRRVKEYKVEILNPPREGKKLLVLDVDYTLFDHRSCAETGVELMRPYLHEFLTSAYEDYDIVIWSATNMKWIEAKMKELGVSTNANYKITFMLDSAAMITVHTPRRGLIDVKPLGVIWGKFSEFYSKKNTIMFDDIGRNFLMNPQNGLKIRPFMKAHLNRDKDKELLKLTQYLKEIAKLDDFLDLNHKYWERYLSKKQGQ
active: volasertib -0.356
inactive: [1] -0.011 | [2] -0.078 | [3] -0.03 | [4] 0.03 | Nexturastat A 0.025 | vemurafenib 0.076 | [5] 0.093 | [6] -0.006 | givinostat 0.122 | barasertib 0.057 | [7] -0.191 | [8] 0.019 | epoxomicin 0.168 | [9] -0.059 | [10] -0.072 | [11] 0.039 | rosiglitazone 0.019 | [12] -0.024 | [13] 0.013

TRMT2A (UniProt Q8IZ69)
Chain of UniProt Q8IZ69 (Q8IZ69 whole entry, looked up): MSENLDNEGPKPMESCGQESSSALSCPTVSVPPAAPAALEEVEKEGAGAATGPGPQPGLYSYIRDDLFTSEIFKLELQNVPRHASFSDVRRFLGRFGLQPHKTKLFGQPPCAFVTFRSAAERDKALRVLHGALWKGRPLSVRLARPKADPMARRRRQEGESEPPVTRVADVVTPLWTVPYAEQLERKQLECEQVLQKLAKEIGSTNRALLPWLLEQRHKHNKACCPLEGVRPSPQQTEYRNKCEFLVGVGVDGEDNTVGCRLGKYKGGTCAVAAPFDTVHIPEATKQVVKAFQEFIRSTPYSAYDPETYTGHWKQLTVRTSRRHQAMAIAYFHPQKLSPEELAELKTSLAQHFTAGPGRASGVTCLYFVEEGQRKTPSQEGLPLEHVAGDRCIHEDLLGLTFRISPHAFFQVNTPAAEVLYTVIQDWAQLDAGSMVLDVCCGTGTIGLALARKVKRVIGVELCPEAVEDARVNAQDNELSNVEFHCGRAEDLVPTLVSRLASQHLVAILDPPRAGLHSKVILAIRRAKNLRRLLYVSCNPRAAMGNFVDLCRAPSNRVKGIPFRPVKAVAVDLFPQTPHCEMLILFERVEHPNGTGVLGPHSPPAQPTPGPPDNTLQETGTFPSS
inactive: [1] 0.083 | [2] -0.02 | [3] -0.009 | [4] 0.005 | Nexturastat A 0.013 | vemurafenib 0.022 | [5] -0.032 | [6] 0.085 | givinostat -0.123 | barasertib -0.003 | [7] 0.01 | volasertib 0.016 | [8] 0.044 | epoxomicin -0.083 | [9] 0.086 | [10] -0.003 | [11] 0.034 | rosiglitazone -0.001 | [12] 0.1 | [13] -0.198

TMEM161B (UniProt Q8NDZ6)
Chain of UniProt Q8NDZ6 (Q8NDZ6 whole entry, looked up): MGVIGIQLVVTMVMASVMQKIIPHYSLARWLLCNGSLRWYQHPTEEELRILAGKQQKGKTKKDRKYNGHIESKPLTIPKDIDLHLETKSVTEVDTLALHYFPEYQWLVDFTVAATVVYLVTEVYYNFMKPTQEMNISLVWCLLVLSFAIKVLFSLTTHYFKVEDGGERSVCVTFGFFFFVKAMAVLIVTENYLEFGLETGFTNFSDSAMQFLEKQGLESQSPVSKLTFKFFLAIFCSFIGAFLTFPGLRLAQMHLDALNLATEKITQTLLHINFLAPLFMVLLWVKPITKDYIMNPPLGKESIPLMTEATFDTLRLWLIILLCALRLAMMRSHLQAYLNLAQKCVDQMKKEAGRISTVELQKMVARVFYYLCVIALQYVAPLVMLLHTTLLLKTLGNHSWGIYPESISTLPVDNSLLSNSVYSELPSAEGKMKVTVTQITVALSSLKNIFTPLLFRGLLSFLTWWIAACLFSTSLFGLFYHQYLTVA
inactive: [1] 0.003 | [2] -0.012 | [3] 0.026 | [4] 0.008 | Nexturastat A -0.063 | vemurafenib 0.079 | [5] 0.053 | [6] 0.012 | givinostat 0.032 | barasertib -0.037 | [7] -0.028 | volasertib -0.038 | [8] 0.062 | epoxomicin 0.058 | [9] 0.01 | [10] 0.02 | [11] 0.079 | rosiglitazone 0.028 | [12] -0.068 | [13] -0.186

WDR62 isoform 4 (UniProt O43379)
Chain of UniProt O43379 (O43379 whole entry, looked up): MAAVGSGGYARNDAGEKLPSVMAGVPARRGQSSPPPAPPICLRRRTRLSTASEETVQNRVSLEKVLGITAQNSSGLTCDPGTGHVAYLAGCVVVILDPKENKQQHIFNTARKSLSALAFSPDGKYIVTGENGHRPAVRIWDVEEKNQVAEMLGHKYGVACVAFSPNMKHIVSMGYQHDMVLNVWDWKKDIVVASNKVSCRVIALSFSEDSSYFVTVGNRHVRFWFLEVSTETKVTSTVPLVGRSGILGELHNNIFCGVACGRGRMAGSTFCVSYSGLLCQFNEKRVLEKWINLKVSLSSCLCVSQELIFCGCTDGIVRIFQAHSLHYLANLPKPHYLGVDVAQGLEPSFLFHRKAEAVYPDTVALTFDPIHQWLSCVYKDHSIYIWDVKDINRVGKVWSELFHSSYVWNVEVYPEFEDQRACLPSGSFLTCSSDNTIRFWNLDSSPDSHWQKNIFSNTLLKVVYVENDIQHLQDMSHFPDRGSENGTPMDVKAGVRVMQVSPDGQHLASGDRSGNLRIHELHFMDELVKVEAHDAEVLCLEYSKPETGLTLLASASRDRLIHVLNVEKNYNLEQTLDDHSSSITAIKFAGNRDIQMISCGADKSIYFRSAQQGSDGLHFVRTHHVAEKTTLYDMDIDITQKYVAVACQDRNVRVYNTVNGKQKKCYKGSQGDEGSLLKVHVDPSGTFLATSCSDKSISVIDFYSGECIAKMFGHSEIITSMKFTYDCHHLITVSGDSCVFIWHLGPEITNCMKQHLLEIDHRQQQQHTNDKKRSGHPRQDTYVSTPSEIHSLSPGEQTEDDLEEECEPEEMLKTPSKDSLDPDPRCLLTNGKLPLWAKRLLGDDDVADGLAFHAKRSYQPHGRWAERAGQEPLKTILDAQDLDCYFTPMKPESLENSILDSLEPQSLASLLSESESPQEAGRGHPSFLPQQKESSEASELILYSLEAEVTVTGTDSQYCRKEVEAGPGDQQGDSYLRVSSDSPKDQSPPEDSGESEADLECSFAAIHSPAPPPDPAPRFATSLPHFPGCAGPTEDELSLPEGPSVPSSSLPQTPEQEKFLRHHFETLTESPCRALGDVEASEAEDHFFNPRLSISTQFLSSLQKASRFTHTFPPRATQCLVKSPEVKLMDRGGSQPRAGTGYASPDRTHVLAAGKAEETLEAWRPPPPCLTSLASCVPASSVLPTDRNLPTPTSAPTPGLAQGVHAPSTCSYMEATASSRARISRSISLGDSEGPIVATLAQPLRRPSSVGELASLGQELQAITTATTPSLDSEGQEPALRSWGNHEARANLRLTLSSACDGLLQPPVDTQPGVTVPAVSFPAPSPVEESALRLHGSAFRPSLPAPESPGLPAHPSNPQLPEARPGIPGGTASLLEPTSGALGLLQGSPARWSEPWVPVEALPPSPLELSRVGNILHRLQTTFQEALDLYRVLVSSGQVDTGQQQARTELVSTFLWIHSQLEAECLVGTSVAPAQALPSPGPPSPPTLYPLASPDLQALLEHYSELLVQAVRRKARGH
active: volasertib -0.496
inactive: [1] -0.123 | [2] -0.015 | [3] -0.055 | [4] -0.033 | Nexturastat A 0.029 | vemurafenib 0.008 | [5] 0.053 | [6] -0.014 | givinostat 0.022 | barasertib 0.032 | [7] -0.02 | [8] 0.04 | epoxomicin 0 | [9] 0.006 | [10] 0.007 | [11] -0.035 | rosiglitazone 0.064 | [12] 0.047 | [13] -0.161
